# According to PubChem BioAssay (EPA / NIEHS):
# Results filed as inconclusive are left out. Active and inactive are the calls of the source. The calls were made as follows, unless noted: active = hit-call score of the fitted dose curve at least 0.9, where 1 is the maximum; inactive = score below 0.9.
# Legend:
# [1] = UKN4_HCS_LUHMES_neurite_outgrowth: University of Konstanz (UKN) Leist Lab Neurite Outgrowth Assay in human LUHMES cells (UKN4) (AID 2284206); settings: actives raise or lower the signal
# How it was run: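 Neurite area in dopaminergic-model LUHMES neurons is measured by high-content imaging of calcein-AM after 24 h treatment starting shortly after day-2 replating; Hoechst staining tracks viability.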
# [2] = IUF_NPC1a_proliferation_area_72hr: Leibniz Research Institute for Environmental Medicine (IUF) 72-hour Neural Progenitor Cell Proliferation Area Assay (NPC1a) (AID 2284208)
# How it was run: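 Single 0.25–0.35 mm human fetal neural progenitor spheres in proliferation medium with EGF and FGF, exposed 72 h from plating without renewal at 37C, pH 7.2-7.6. Sphere area growth measured by automated phase-contrast imaging, relative to DMSO.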
# [3] = IUF_NPC1_viability_72hr: Viability Assessment at 72 hours in the Leibniz Research Institute for Environmental Medicine (IUF) Neural Progenitor Cell Proliferation Assay (NPC1) (AID 2284209)
# How it was run: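 Three-day continuous exposure of human neural progenitor spheres under EGF/FGF-driven proliferation; cell viability scored by alamar blue signal versus DMSO.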
# [4] = CCTE_Mundy_HCI_Cortical_Synap_Neur_Matur_NeuriteSpotCountPerNeuriteLength: CCTE's Synaptogenesis and Neurite Maturation Assay in rat cortical cells for Neurite Spot Count per Neurite Length, Mundy Lab (AID 2284210)
# How it was run: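 Synaptophysin spots per unit neurite length, measured by automated imaging of MAP2/synaptophysin/Hoechst-stained neurons. Cultures from rat cortex received chemical at DIV 7 with media change through DIV 12; glial growth arrested by AraC at DIV 5; DMSO baseline.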
# [5] = CCTE_Mundy_HCI_Cortical_Synap_Neur_Matur_BPCount: CCTE's Synaptogenesis and Neurite Maturation Assay in rat cortical cells for Branch Point Count, Mundy Lab (AID 2284211)
# How it was run: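 In this multiplexed morphology assay, cortical cells from rat receive chemicals at DIV 7 and are fixed at DIV 12, then immunostained and imaged; branch points are counted, with DMSO as baseline.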
# [6] = CCTE_Mundy_HCI_Cortical_NOG_NeuriteCount: CCTE's Neurite Outgrowth Assay in rat cortical cells for Neurite Count, Mundy Lab (AID 2284212);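 also: cells fixed about two days after chemical exposure began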
# How it was run: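 Rat cortical primary cells; compound added 2 h post-plating, 1/10 dilution of working solution. Anti-betaIII-tubulin/AF488 ICC; ArrayScan neurite count vs DMSO.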
# [7] = CCTE_Mundy_HCI_Cortical_NOG_NeuriteLength: CCTE's Neurite Outgrowth Assay in rat cortical cells for Neurite Length, Mundy Lab (AID 2284213);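 also: neurites imaged about 48 to 50 h after chemical exposure began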
# How it was run: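 First, rat primary cortical cells were plated and, 2 h later, given test chemical as a 1/10 dilution. Finally, βIII-tubulin immunostaining enabled automated imaging of neurite length.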
# [8] = CCTE_Mundy_HCI_Cortical_Synap_Neur_Matur_NeuriteLength: CCTE's Synaptogenesis and Neurite Maturation Assay in rat cortical cells for Neurite Length, Mundy Lab (AID 2284214)
# How it was run: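 DMSO-normalised neurite length, from high-content imaging of anti-MAP2-stained rat cortical cells fixed at DIV 12. Glia were suppressed with AraC (DIV 5) before chemical exposure from DIV 7.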
# [9] = CCTE_Mundy_HCI_Cortical_Synap_Neur_Matur_SynapseCount: CCTE's Synaptogenesis and Neurite Maturation Assay in rat cortical cells for Synapse Count, Mundy Lab (AID 2284218)
# How it was run: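 Endpoint: synapses/neuron by HCI (synaptophysin puncta on MAP2-labelled neurites, Hoechst nuclei). Rat primary cortical cells, AraC DIV 5, dosed DIV 7, fixed DIV 12; DMSO negative control.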
# [10] = CCTE_Mundy_HCI_hN2_NOG_NeuriteCount: CCTE's Neurite Outgrowth Assay in human hN2 cells for Neurite Count, Mundy Lab (AID 2284219; active = hit-call score of the fitted dose curve at least 0.9, where 1 is the maximum)
# How it was run: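 In this morphology assay, hNP1-derived neurons received test chemical 2 h post-plating and were fixed two days later in warm paraformaldehyde/sucrose containing Hoechst 33342. Neurites, labelled by rabbit anti-βIII-tubulin (1:800) and Alexa Fluor-488 (1:500), were counted automatically.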
# [11] = CCTE_Mundy_HCI_hN2_NOG_NeuriteLength: CCTE's Neurite Outgrowth Assay in human hN2 cells for Neurite Length, Mundy Lab (AID 2284220; active = hit-call score of the fitted dose curve at least 0.9, where 1 is the maximum)
# How it was run: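 Plate hNP1-derived neurons, then add chemical 2 h later as a 1/10 dilution. Stain with anti-βIII-tubulin then Alexa Fluor-488 secondary, and image automatically to measure neurite length.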
# [12] = CCTE_Mundy_HCI_hN2_NOG_NeuronCount: CCTE's Neurite Outgrowth Assay in human hN2 cells for Neuron Count, Mundy Lab (AID 2284221; active = hit-call score of the fitted dose curve at least 0.9, where 1 is the maximum)
# How it was run: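 Read-out is the number of betaIII-tubulin-positive neurons imaged by automated high-content analysis, with DMSO as negative control.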
# [13] = CCTE_Mundy_HCI_Cortical_Synap_Neur_Matur_NeuriteCount: CCTE's Synaptogenesis and Neurite Maturation Assay in rat cortical cells for Neurite Count, Mundy Lab (AID 2284222)
# How it was run: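 Primary rat cortical cells were plated, treated with AraC at DIV 5, then exposed to chemicals from DIV 7 through DIV 12. After fixation and immunostaining for MAP2 and synaptophysin, imaging quantified neurites, with DMSO as the negative control.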
# [14] = CCTE_Mundy_HCI_Cortical_Synap_Neur_Matur_CellBodySpotCount: CCTE's Synaptogenesis and Neurite Maturation Assay in rat cortical cells for Cell Body Spot Count, Mundy Lab (AID 2284223)
# How it was run: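 Primary rat cortical cultures, AraC added at DIV 5; dosed DIV 7 through DIV 12 […]. Fixed, stained for MAP2 and synaptophysin with Hoechst; cell body-associated synaptophysin puncta per neuron counted by high-content imaging, loss vs DMSO.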
# [15] = UKN4_HCS_LUHMES_cell_viability: Viability Assessment in the University of Konstanz (UKN) Leist Lab Neurite Outgrowth Assay in human LUHMES cells (UKN4) (AID 2284232)
# How it was run: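 Measured in replated, 2-day-differentiated LUHMES cells treated 24 h; stained 30 min with H-33342 and calcein-AM before high-content imaging.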
# [16] = UKN2_HCS_IMR90_cell_viability: Viability Assessment in the University of Konstanz (UKN) Leist Lab Neural Crest Cell Migration Assay in human induced IMR90 Pluripotent Stem Cells (UKN2) (AID 2284233);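 also: cells exposed to compound for 24 h after a 24 h migration phase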
# How it was run: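 After calcein-AM/Hoechst staining, viability is quantified by high-content fluorescence imaging, relative to DMSO, in iPSC (IMR90)-derived neural crest cells. Exposure lasts 24 h, starting after a 24 h migration period on PLO/laminin/fibronectin coating.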
# [17] = CCTE_Mundy_HCI_Cortical_NOG_BPCount: CCTE's Neurite Outgrowth Assay in rat cortical cells for Branch Point Count, Mundy Lab (AID 2284237);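 also: branch points counted about two days after chemical exposure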
# How it was run: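 Measured 50.33 h after dosing, this morphology endpoint uses rat primary cortical cultures labelled for betaIII-tubulin. Branch points are quantified by high-content imaging, with DMSO as negative control and baseline.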
# [18] = CCTE_Mundy_HCI_hNP1_Casp3_7: CCTE's Caspase-Glo 3/7 Assay in human neuroprogenitor cells for Apoptosis, Mundy Lab (AID 2284240)
# How it was run: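 Apoptosis is scored by activated caspase-3/7 luminescence in WA09-derived neural progenitor cells, measured 26.5 h after chemical dosing. Values represent gain of signal relative to DMSO vehicle.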
# [19] = CCTE_Mundy_HCI_hNP1_CellTiter: CCTE's Cell Titer-Glo 2 Assay in human neuroprogenitor cells for Viability, Mundy Lab (AID 2284241; active = hit-call score of the fitted dose curve at least 0.9, where 1 is the maximum)
# How it was run: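 Human neural progenitor cells (hNP1, WA09-derived) were plated on poly-L-ornithine/laminin and grown 40 to 44 hours at 37 °C, 5% CO2 before chemical addition. Twenty-four hours later, ATP was measured by CellTiter-Glo luminescence; loss of signal versus DMSO indicates reduced viability.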
# [20] = CCTE_Mundy_HCI_Cortical_Synap_Neur_Matur_NeuronCount: CCTE's Synaptogenesis and Neurite Maturation Assay in rat cortical cells for Neuron Count, Mundy Lab (AID 2284242; active = hit-call score of the fitted dose curve at least 0.9, where 1 is the maximum;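 also: hits reduce neuron count versus DMSO baseline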)
# How it was run: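 Measured at DIV 12: fluorescently labelled neurons (Hoechst nuclei, MAP2) in rat primary cortical cultures, counted by high-content imaging. AraC suppressed glia from DIV 5; DMSO served as negative control.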
# [21] = IUF_NPC2c_oligodendrocyte_migration_120hr: Leibniz Research Institute for Environmental Medicine (IUF) 120-hour Neural Progenitor Cell Migration Assay for Oligodendrocyte Migration (NPC2c) (AID 2284297);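 also: O4-positive oligodendrocyte migration distance divided by radial glia migration distance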
# How it was run: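 Human fetal neural progenitor spheres (0.3 mm) are plated on poly-D-lysine/laminin in N2 differentiation medium and exposed for 120 h, with half-medium renewal at day 3. Oligodendrocyte (O4+) migration distance comes from ICC imaging, normalised to radial glia migration.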
# [22] = IUF_NPC2a_radial_glia_migration_120hr: Leibniz Research Institute for Environmental Medicine (IUF) 120-hour Neural Progenitor Cell Migration Assay for Radial Glia Migration (NPC2a) (AID 2284298)
# How it was run: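 Human fetal-cortex neural progenitor spheres (0.3 mm) plated on poly-D-lysine/laminin in N2 differentiation medium, exposed 120 h at 37C with half-medium renewal at day 3. Radial glia migration distance (um) measured from Hoechst-stained nuclei images; DMSO baseline.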
# [23] = IUF_NPC2b_neuronal_migration_120hr: Leibniz Research Institute for Environmental Medicine (IUF) 120-hour Neural Progenitor Cell Migration Assay for Neuron Migration (NPC2b) (AID 2284300)
# How it was run: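 0.3 mm hNPC spheres on poly-D-lysine/laminin in N2 differentiation medium exposed 120 h, half-medium refresh day 3; 7 concentrations, DMSO max 0.1%. Neuron (TUBB3) distance from sphere core by ICC imaging, normalised to radial glia migration.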
# [24] = IUF_NPC3_neuronal_differentiation_120hr: Leibniz Research Institute for Environmental Medicine (IUF) 120-hour Neuronal Differentiation Assay (NPC3) (AID 2284301)
# How it was run: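 Value is percent TUBB3-positive neurons among Hoechst-stained nuclei in the migration area, scored by trained CNN after 120 h differentiation. Primary hNPC spheres on poly-D-lysine/laminin, N2 medium, continuous dosing from day 0, half-refeed day 3; DMSO reference.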
# [25] = IUF_NPC4_neurite_length_120hr: Leibniz Research Institute for Environmental Medicine (IUF) 120-hour Neuronal Morphology Assay for Neurite Length (NPC4) (AID 2284302)
# How it was run: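 Neurite length, the mean in um across TUBB3-stained neurons, is derived by skeletonization of high-content images after 120 h differentiation. Compound exposure, 7 concentrations plus solvent control, ran from plating of hNPC spheres on poly-D-lysine/laminin, with medium half-replaced on day 3.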
# [26] = IUF_NPC5_oligodendrocyte_differentiation_120hr: Leibniz Research Institute for Environmental Medicine (IUF) 120-hour Oligodendrocyte Differentiation Assay (NPC5) (AID 2284304; active = hit-call score of the fitted dose curve at least 0.9, where 1 is the maximum;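 also: primary human fetal neural progenitor spheres plated to migrate and differentiate; share of O4-positive cells among Hoechst nuclei found by CNN image analysis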)
# How it was run: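 Human fetal neural progenitor spheres (0.3 mm) plated on poly-D-lysine/laminin in N2 differentiation medium and exposed for 120 h at 7 concentrations, with half-medium renewal at day 3. O4-positive cells identified by CNN, expressed as percent of Hoechst nuclei.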
# [27] = IUF_NPC4_neurite_area_120hr: Leibniz Research Institute for Environmental Medicine (IUF) 120-hour Neuronal Morphology Assay for Neurite Area (NPC4) (AID 2284305; active = hit-call score of the fitted dose curve at least 0.9, where 1 is the maximum)
# How it was run: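 Neurite area (pixels, nuclei excluded) of TUBB3-positive neurons from hNPC spheres differentiating 5 days under continuous exposure at 37 C, 5% CO2. High-content imaging; loss of signal versus DMSO control across 7 concentrations.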
# [28] = IUF_NPC2-5_cytotoxicity_72hr: Cytotoxicity Assessment at 72 hours in the Leibniz Research Institute for Environmental Medicine (IUF) Neural Progenitor Cell Migration and Differentiation Assay for Cytotoxicity (NPC2-5) (AID 2284306; active = hit-call score of the fitted dose curve at least 0.9, where 1 is the maximum;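 also: LDH release into supernatant measured by resorufin fluorescence marking membrane damage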)
# How it was run: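 Membrane-integrity cytotoxicity at 72 h, read as LDH-driven resorufin fluorescence in supernatant. hNPC spheres from fetal cortex differentiate on coated plates in N2 medium, 37C, 5% CO2; seven serial compound concentrations plus solvent control (DMSO ≤0.1%).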
# [29] = IUF_NPC2-5_cytotoxicity_120hr: Cytotoxicity Assessment at 120 hours in the Leibniz Research Institute for Environmental Medicine (IUF) Neural Progenitor Cell Migration and Differentiation Assay (NPC2-5) (AID 2284307; active = hit-call score of the fitted dose curve at least 0.9, where 1 is the maximum)
# How it was run: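 Human fetal (GW 16-19) neural progenitor spheres (0.3 mm) plated on poly-D-lysine/laminin in N2 differentiation medium, exposed 120 h with half-medium renewal at day 3; 7 concentrations plus solvent control, DMSO ≤0.1%. LDH release in supernatant read by resorufin fluorescence.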
# [30] = IUF_NPC2-5_cell_number_120hr: Cell Number Assessment at 120 hours in the Leibniz Research Institute for Environmental Medicine (IUF) Neural Progenitor Cell Migration and Differentiation Assay (NPC2-5) (AID 2284308);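 also: count of Hoechst-stained nuclei in migration zone around plated human neural progenitor spheres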
# How it was run: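 Human fetal neural progenitor spheres (0.3 mm) plated on poly-D-lysine/laminin in N2 differentiation medium, exposed five days across 7 concentrations with half-medium refresh at day 3. Hoechst-positive nuclei counted in migration area at 120 h, relative to DMSO.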
# [31] = IUF_NPC2-5_viability_120hr: Viability Assessment at 120 hours in the Leibniz Research Institute for Environmental Medicine (IUF) Neural Progenitor Cell Migration and Differentiation Assay (NPC2-5) (AID 2284312)
# How it was run: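 Alamar blue resorufin fluorescence read after 5 days of differentiation, with compound present from day 0 and replenished at day 3. Primary hNPC spheres on laminin-coated plates, 37C; seven concentrations plus solvent control, fitted against DMSO.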
# [32] = IUF_NPC1_cytotoxicity_72hr: Cytotoxicity Assessment at 72 hours in the Leibniz Research Institute for Environmental Medicine (IUF) Neural Progenitor Cell Proliferation Assay (NPC1) (AID 2284332; active = hit-call score of the fitted dose curve at least 0.9, where 1 is the maximum;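 also: rising LDH signal means more cytotoxicity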)
# How it was run: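 Readout is fluorescence from LDH-dependent resazurin conversion, sampled from culture medium after compound contact lasting 72 h. Each well holds one 0.25-0.35 mm human progenitor sphere kept at 37C, 5% CO2 with EGF and FGF.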
smiles,measurement,setting,value
Brc1ccc(Oc2ccc(Br)cc2Br)c(Br)c1,AC50,[1],21.8 µM (active)
same,outcome,[2],inactive
same,outcome,[3],inactive
same,AC50,[4],4.11 µM (active)
same,AC50,[5],3.98 µM (active)
same,AC50,[6],23.6 µM (active)
same,AC50,[7],25.2 µM (active)
same,AC50,[8],4.59 µM (active)
same,AC50,[9],8.79 µM (active)
same,AC50,[10],8.93 µM (active)
same,AC50,[11],8.87 µM (active)
same,AC50,[12],4.6 µM (active)
same,AC50,[13],5.14 µM (active)
same,outcome,[14],inactive
same,AC50,[15],41.5 µM (active)
same,outcome,[16],inactive
same,AC50,[17],25.6 µM (active)
same,outcome,[18],inactive
same,outcome,[19],inactive
same,AC50,[20],7.42 µM (active)
same,outcome,[21],inactive
same,outcome,[22],inactive
same,outcome,[23],inactive
same,outcome,[24],inactive
same,outcome,[25],inactive
same,AC50,[26],10.4 µM (active)
same,outcome,[27],inactive
same,outcome,[28],inactive
same,outcome,[29],inactive
same,outcome,[30],inactive
same,outcome,[31],inactive
same,outcome,[32],inactive
